# Where “and” joins values, the source holds several entries; their conditions need not be identical. Equal values may be shown once. Results filed as inconclusive are left out. A call without a number means that no potency is given here. More than one record can exist for a structure, and the calls need not agree. Calls of active or inactive are those of the source. Unless noted, calls come from the whole dose curve; as a rule, active = well fitted curve in the direction sought with a large enough effect in the repeat runs; inconclusive = weak or mixed curves; inactive = no such curve, though single readings can be large; an effect the other way counts as inactive or inconclusive.
# Tests used:
# [1] = qHTS assay to identify aromatase inhibitors - cell viability counter screen (AID 743084);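 note: cells stimulated with testosterone during compound exposure; nearly all actives have a fitted effect of over 55% in size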; note: potency is the fitted concentration of half-maximal effect
# [2] = biological target: Aryl hydrocarbon receptor (Homo sapiens) (UniProt P35869); test: qHTS assay to identify small molecule that activate the aryl hydrocarbon receptor (AhR) signaling pathway (AID 743085); note: nearly all actives have a fitted effect of over 15% in size; note: potency is the fitted concentration of half-maximal effect;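 for activation: HG2L7.5c1 human HepG2 liver cells with stably integrated DRE-driven firefly reporter; series mostly up to about 70 µM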
# Chain of Aryl hydrocarbon receptor (Homo sapiens) (P35869 whole entry, looked up): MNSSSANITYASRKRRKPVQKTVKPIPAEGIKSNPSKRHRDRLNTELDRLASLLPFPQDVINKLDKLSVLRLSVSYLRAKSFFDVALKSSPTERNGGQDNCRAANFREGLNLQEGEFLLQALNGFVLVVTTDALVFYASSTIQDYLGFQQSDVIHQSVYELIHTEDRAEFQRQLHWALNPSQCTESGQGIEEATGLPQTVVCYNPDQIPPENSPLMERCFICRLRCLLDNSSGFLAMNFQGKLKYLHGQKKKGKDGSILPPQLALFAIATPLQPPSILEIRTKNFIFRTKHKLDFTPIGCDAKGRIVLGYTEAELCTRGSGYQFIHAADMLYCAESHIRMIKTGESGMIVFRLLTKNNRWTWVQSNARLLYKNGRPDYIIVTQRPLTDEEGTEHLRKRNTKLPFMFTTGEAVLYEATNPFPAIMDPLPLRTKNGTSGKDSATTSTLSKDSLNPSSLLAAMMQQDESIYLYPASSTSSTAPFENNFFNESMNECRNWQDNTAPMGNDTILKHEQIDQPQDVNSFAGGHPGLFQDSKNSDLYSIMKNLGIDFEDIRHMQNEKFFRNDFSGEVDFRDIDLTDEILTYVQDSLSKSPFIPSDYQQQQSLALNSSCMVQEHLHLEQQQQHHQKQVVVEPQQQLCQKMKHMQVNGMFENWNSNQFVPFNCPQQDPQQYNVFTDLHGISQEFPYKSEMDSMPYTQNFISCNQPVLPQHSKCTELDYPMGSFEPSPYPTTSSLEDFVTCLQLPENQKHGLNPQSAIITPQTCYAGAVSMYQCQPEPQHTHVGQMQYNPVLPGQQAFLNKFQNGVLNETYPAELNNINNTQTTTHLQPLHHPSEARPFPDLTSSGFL
# How it was run: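 24 h compound exposure, 37C, HepG2-derived HG2L7.5c1 cells with DRE-responsive luciferase. Readouts: fluorescence viability, then luminescence at room temperature after 30 min.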
# [3] = qHTS assay to identify small molecule that activate the aryl hydrocarbon receptor (AhR) signaling pathway - cell viability counter screen (AID 743086); note: nearly all actives have a fitted effect of over 45% in size; note: potency is the fitted concentration of half-maximal effect
# How it was run: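 Cytotoxicity counter screen: CellTiter-Fluor signal (30 min, 37 C) in 4000 HepG2 cells/well carrying the DRE-luciferase reporter, following 24 h compound exposure at 37 C.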
# [4] = biological target: Peroxisome proliferator-activated receptor gamma (Homo sapiens) (UniProt P37231); test: qHTS assay to identify small molecule agonists of the peroxisome proliferator-activated receptor gamma (PPARg) signaling pathway (AID 743094; active = well fitted activation curve with a large enough effect in the signal ratio in the repeat runs, not every such curve was filed as active; the % refers to the signal ratio)
# Chain of Peroxisome proliferator-activated receptor gamma (Homo sapiens) (P37231 whole entry, looked up): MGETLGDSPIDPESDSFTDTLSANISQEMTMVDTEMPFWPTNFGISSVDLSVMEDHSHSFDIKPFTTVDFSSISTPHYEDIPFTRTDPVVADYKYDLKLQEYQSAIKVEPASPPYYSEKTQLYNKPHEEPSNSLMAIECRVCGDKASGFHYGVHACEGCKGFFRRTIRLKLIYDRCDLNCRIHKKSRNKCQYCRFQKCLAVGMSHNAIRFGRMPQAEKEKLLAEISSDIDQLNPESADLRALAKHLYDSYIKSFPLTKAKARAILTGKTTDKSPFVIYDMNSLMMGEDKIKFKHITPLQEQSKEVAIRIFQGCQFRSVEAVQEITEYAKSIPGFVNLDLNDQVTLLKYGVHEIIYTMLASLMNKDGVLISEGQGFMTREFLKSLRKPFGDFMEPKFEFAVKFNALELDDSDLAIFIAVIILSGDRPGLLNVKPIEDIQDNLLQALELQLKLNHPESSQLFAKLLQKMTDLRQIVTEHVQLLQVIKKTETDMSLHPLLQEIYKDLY
# How it was run: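 Beta-lactamase FRET fluorescence was the read-out after a 1 h room-temperature substrate step, following 17 h compound treatment at 37C of HEK293H cells expressing a UAS-driven bla reporter responsive to PPARg.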
# [5] = biological target: Peroxisome proliferator-activated receptor gamma (Homo sapiens) (UniProt P37231); test: qHTS assay to identify small molecule antagonists of the peroxisome proliferator-activated receptor gamma (PPARg) signaling pathway (AID 743191; calls by dose curve; note: nearly all actives have a fitted effect of over 30% in size; note: potency is the fitted concentration of half-maximal effect)
# How it was run: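 Beta-lactamase reporter under UAS control in HEK293H PPARg-bla cells; compound treatment 17 h at 37C. Read-out: fluorescence intensity after 1 h room-temperature incubation with LiveBLAzer B/G FRET substrate.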
# [6] = qHTS assay to identify small molecule antagonists of the peroxisome proliferator-activated receptor gamma (PPARg) signaling pathway - cell viability counter screen (AID 743194); conditions: Potency: co-treated with 50 nM rosiglitazone unless noted; note: nearly all actives have a fitted effect of over 55% in size; note: potency is the fitted concentration of half-maximal effect
# How it was run: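 Viability was measured as CellTiter-Glo luminescence in GeneBLAzer PPARg UAS-bla HEK293H cells. These cells had been exposed 17 h at 37 C to compounds together with rosiglitazone at 50 nM final, with the beta-lactamase readout taken in the same wells.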
# [7] = qHTS assay for small molecule agonists of the antioxidant response element (ARE) signaling pathway (AID 743202; active = well fitted activation curve with a large enough effect in the signal ratio in the repeat runs, not every such curve was filed as active; the % refers to the signal ratio; note: potency is the fitted concentration of half-maximal effect)
# How it was run: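 An ARE-responsive beta-lactamase gene stably integrated in HepG2 cells serves as reporter. After 5 h plating and 16 h compound incubation at 37 C, fluorescence of the B/G FRET substrate was measured.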
# [8] = qHTS assay for small molecule agonists of the antioxidant response element (ARE) signaling pathway - cell viability counter screen (AID 743203; calls by dose curve; note: nearly all actives have a fitted effect of over 55% in size; note: potency is the fitted concentration of half-maximal effect)
# How it was run: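 HepG2 cells carrying ARE-driven beta-lactamase; 2,000 cells/well; 5 hrs plating; compound pinned from DMSO; 16 hrs 37C/5% CO2; CellTiter-Glo added; 30 min RT; luminescence.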
# [9] = qHTS assay for small molecule activators of the heat shock response signaling pathway - cell viability counter screen (AID 743209); note: nearly all actives have a fitted effect of over 50% in size; note: potency is the fitted concentration of half-maximal effect
# How it was run: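 Luminescence from CellTiter-Glo, added after the beta-lactamase FRET read, gave the viability signal. Cells were HSE-bla HeLa treated with DMSO-dissolved compounds for 5 h at 37 C following overnight plating.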
# [10] = qHTS assay for small molecule activators of the heat shock response signaling pathway (AID 743210; active = well fitted activation curve with a large enough effect in the signal ratio in the repeat runs, with a control signal flat, not every such curve was filed as active; the % refers to the signal ratio;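 note: HeLa cells with beta-lactamase reporter driven by heat shock elements; series mostly up to about 63 µM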)
# How it was run: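 In HSE-bla HeLa cells, 5 h compound incubation (37 C) precedes addition of LiveBLAzer B/G substrate; after 2.5 h at room temperature, fluorescence intensity indicates reporter induction.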
SMILES,Potency [1],Potency [2],Potency [3],Potency [4],Potency [5],Potency [6],Potency [7],Potency [8],Potency [9],Potency [10]
CCCCOC(=O)COC(=O)c1ccccc1C(=O)OCCCC,inactive,inactive,inactive,inactive,inactive,inactive,inactive,inactive,inactive,inactive
CCOP(=S)(OCC)SCSC(C)(C)C,inactive,inactive,inactive,inactive,inactive,inactive,inactive,inactive,inactive,inactive
COP(=S)(OC)Oc1ccc(Sc2ccc(OP(=S)(OC)OC)cc2)cc1,inactive,inactive,inactive,inactive,–,inactive,inactive,43.3 µM (active) and inactive,inactive,–
COc1ccc(C=O)cc1OC,inactive,inactive,inactive,inactive,inactive,inactive,inactive,inactive,inactive,inactive
COC(=O)Nc1nc2ccccc2[nH]1,inactive,24.3 µM (active),inactive,inactive,inactive,–,inactive,inactive,inactive,inactive
O=[N+]([O-])/N=C1\NCCN1Cc1ccc(Cl)nc1,inactive,–,inactive,inactive,inactive,inactive,inactive,inactive,inactive,inactive
c1ccc2c(c1)Nc1ccccc1S2,inactive,–,inactive,inactive,inactive,inactive,inactive,inactive,inactive,inactive
OC(c1ccc(Cl)cc1)(c1cncnc1)c1ccccc1Cl (stereo not given),inactive,inactive,inactive,–,54.9 µM (active),inactive,–,inactive,inactive,inactive
N#CC(c1ccccc1)c1ccccc1,inactive,–,inactive,inactive,inactive,inactive,inactive,inactive,inactive,inactive
CCOC(=O)c1ccccc1N,inactive,inactive,inactive,inactive,–,inactive,inactive,inactive,inactive,inactive
COc1ccc(CO)cc1,inactive,inactive,inactive,–,–,inactive,inactive,inactive,inactive,inactive
CCOP(=O)(O)OCC (tested in a mixture with another compound),inactive and 24.1 µM (active),–,inactive and 30.4 µM (active),–,–,–,inactive,inactive and 17.1 µM (active),inactive,–
CCC(=O)Nc1ccc(Cl)c(Cl)c1,inactive,54.5 µM (active),inactive,inactive,–,inactive,–,inactive,inactive,inactive
CC(C)(c1ccccc1)c1ccc(O)c(C(C)(C)c2ccccc2)c1,48.1 µM (active),inactive,inactive,–,–,15.3 µM (active) and 19.5 µM (active),–,54 µM (active) and 21.7 µM (active),48.5 µM (active) and 24.5 µM (active),–
CSc1nc(NC(C)C)nc(NC(C)C)n1,inactive,inactive,inactive,inactive,–,inactive,–,inactive,inactive,inactive
N#Cc1c(Cl)c(Cl)c(Cl)c(C#N)c1Cl,1.69 µM (active) and 1.93 µM (active),inactive,inactive and 21.7 µM (active),–,–,2.41 µM (active) and 1.55 µM (active),–,10.7 µM (active) and 3.86 µM (active),854 nM (active) and 616 nM (active),–
CC(C)(c1ccc(OCC2CO2)cc1)c1ccc(OCC2CO2)cc1 (stereo not given),inactive,inactive,inactive,–,–,55.7 µM (active),61.1 µM (active),inactive,inactive,–
O=[N+]([O-])c1ccc(Cl)c([N+](=O)[O-])c1,6.21 µM (active) and 6.86 µM (active),inactive,24.7 µM (active) and 27.3 µM (active),–,8.85 µM (active) and 8.71 µM (active),11.1 µM (active) and 9.77 µM (active),–,12.4 µM (active) and 6.86 µM (active),9.92 µM (active) and 4.9 µM (active),–
C[C@]12CCC(=O)C=C1CC[C@@H]1[C@@H]2CC[C@@]2(C)[C@H]1CC[C@]2(C)O,inactive,inactive,inactive,inactive,–,inactive,–,inactive,inactive,inactive
Clc1cccc(C(Cl)(Cl)Cl)n1,inactive,–,inactive,inactive,inactive,inactive,inactive,inactive,inactive,inactive
CC(O)CN(CC(C)O)CC(C)O (stereo not given),inactive,–,inactive,–,–,inactive,inactive,inactive,inactive,inactive
CN(C)c1ccccc1,–,–,inactive,–,–,inactive,inactive,inactive,inactive,inactive
O=C1C(Cl)=C(Cl)C(=O)c2ccccc21,4.34 µM (active) and 27.3 µM (active),17.3 µM (active) and 10.9 µM (active),–,–,–,39 µM (active) and 11 µM (active),–,68.8 µM (active) and 21.7 µM (active),27.6 µM (active) and 12.3 µM (active),–
C=C(C)C#N,inactive,inactive,inactive,–,–,inactive,inactive,inactive,inactive,inactive
O=[N+]([O-])c1ccc(Nc2ccccc2)cc1,30.9 µM (active) and 27.3 µM (active),inactive,24.5 µM (active) and 24.3 µM (active),–,–,–,–,34.4 µM (active),inactive and 27.5 µM (active),inactive
CCC[CH2][Sn]([Cl])([CH2]CCC)[CH2]CCC,1.54 µM (active) and 3.06 µM (active),inactive,2.17 µM (active) and 3.44 µM (active),–,–,1.38 µM (active) and 1.1 µM (active),–,771 nM (active) and 1.09 µM (active),1.74 µM (active) and 2.75 µM (active),–
CC(C)(O)C(=O)Nc1ccc([N+](=O)[O-])c(C(F)(F)F)c1,inactive,inactive,inactive,–,–,inactive,27.9 µM (active) and 22.4 µM (active),inactive,inactive,inactive
CCC[CH2][Sn]([Cl])([Cl])[CH2]CCC,1.39 µM (active) and 686 nM (active),inactive,1.39 µM (active) and 486 nM (active),–,–,882 nM (active) and 43.6 nM (active),–,276 nM (active) and 34.4 nM (active),54.9 nM (active),–
CCCCCCCCCC(CC)c1ccc(S(=O)(=O)O)cc1 (stereo not given),inactive,–,inactive,–,–,inactive and 15.5 µM [setting not given] (active),inactive,–,inactive and 39.9 µM (active),–
